hgDAF12 agonist – H. glycines DAF-12 receptor agonists, primary screen, cell-based, luminescence, HEK293, GAL4 fusion, UAS-luciferase | activation, % at 6.8 µM | actives 1.8% (n = 370,000) | AID 687014, 2013 | Nuclear hormone receptor DAF-12 (Heterodera glycines), GAL4 fusion | HEK293 GAL4-hgDAF12 UAS-luciferase reporter, agonist luminescence; normalized to butyrate control;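 active = activation above a cutoff set at the mean of all screened compounds plus 3 SD, cut at about 10% in these data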
hcDAF-12 act – H. contortus DAF-12 nuclear receptor activators, primary screen, cell-based, luminescence, HEK293, lit1-tk-luc reporter; HEK293 hcDAF-12 lit1-tk-luc reporter; 0% DMSO, 100% Δ7-dafachronic acid; activation, % at 6.8 µM; actives 1.4% (n = 370,000);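 active = activation above the mean of all tested compounds plus 3 SD, cut at about 5.5% in these data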
Wee1 degr inh – Wee1 degradation inhibitors, primary screen, cell-based, HeLa, Wee1K328M-luciferase, luminescence; HeLa Luc-Wee1K328M stability; 100% = proteasome inhibitor MG132 effect; AID 1321, 2008; reporter increase, % at 5 µM; Wee1-like protein kinase (Homo sapiens), P30291; actives 1.2% (n = 220,000);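 active = activation above the mean of all tested compounds plus 3 SD, set per screening run, cut at about 8.8% in these data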;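 note: cells exposed to compound for 20 h before luminescence read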
ssDAF12 agonist – S. stercoralis DAF-12 nuclear receptor activators, primary screen, cell-based, luminescence, HEK293, GRIP1 co-expression, lit1-tk-luc; AID 652126, 2013; HEK293 ssDAF-12/GRIP1 lit1-tk-luc reporter; % of 3 µM dafachronic acid response; activation, % at 6.8 µM; actives 1% (n = 370,000); Nuclear hormone receptor DAF-12 (Strongyloides stercoralis);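 active = activation above the mean over all tested compounds plus 3 SD, cut at about 0.9% in these data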
DAX1 inh-1 – DAX1 (NR0B1) inhibitors on StAR promoter, primary screen, cell-based, luminescence, SF-1 (NR5A1), full-length DAX-1; HEK293T StAR-luciferase reporter, SF-1/DAX-1 repression relief; inhibition, % at 6.8 µM; actives 1.1% (n = 370,000);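 active = inhibition above the mean over all tested compounds plus 3 SD, cut at about 3.6% in these data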;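 note: higher inhibition means more luminescence from relief of DAX-1 repression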
DAX1 inh-2 – DAX1 (NR0B1) inhibitors, primary screen, cell-based, HEK293, Gal4-DAX1, luciferase luminescence | inhibition, % at 6.75 µM | Nuclear receptor subfamily 0 group B member 1 (Homo sapiens), P51843 | actives 0.99% (n = 340,000) | HEK293 Gal4-DAX1 luciferase reporter;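 active = inhibition above the mean over all tested compounds plus 3 SD, cut at about 4.2% in these data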;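 note: inhibition shows as a rise in luminescence from relieved DAX1 repression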
Target sequence (P51843 207-470 limits assumed): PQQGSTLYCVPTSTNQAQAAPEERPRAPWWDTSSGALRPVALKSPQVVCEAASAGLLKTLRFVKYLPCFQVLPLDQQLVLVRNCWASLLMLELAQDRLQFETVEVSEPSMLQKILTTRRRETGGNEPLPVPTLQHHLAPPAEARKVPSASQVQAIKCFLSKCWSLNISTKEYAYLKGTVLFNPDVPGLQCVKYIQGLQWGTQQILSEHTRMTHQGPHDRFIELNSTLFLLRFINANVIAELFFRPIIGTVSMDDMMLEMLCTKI
Of the large screens only hits and unclear results are named; the others gave an inactive call. An excerpt weighted towards active compounds, which were near 4.6% of everything screened.

COc1ccccc1N1CCN(S(=O)(=O)c2ccccc2)CC1	none
Brc1ccc(OCc2nc3ccccc3[nH]2)cc1	hgDAF12 agonist 12.4, hcDAF-12 act 6.0 (no result: Wee1 degr inh)
CNc1cncc(-c2ccc(F)c(F)c2)n1	none (no result: Wee1 degr inh, DAX1 inh-2)
COc1ccc(/C=N/NC(=O)c2ccccc2OC)cc1COc1ccccc1[N+](=O)[O-]	ssDAF12 agonist 1.4 (no result: Wee1 degr inh)
CCCCN(C=O)c1c(CC)nc2ccc(C(=O)N(C)Cc3ccco3)cn12	none (no result: Wee1 degr inh, DAX1 inh-2)
Clc1ccc(-n2ncc3c(NCc4ccco4)ncnc32)cc1	hgDAF12 agonist 13
Cn1c(=O)c2[nH]c(NN=Cc3cccc(Br)c3)nc2n(C)c1=O	none (no result: Wee1 degr inh)
NC(=O)C1CCN(C2CC(=O)N(Cc3cccs3)C2=O)CC1 (centres undefined)	ssDAF12 agonist 1.2
O=C(CCC1CCCC1)NCCCNC(=O)CCC1CCCC1	hcDAF-12 act 5.9 (no result: Wee1 degr inh)
COc1cccc(-c2cnc(C(O)c3ccc(Cl)cc3)[nH]2)c1 (centres undefined)	none (no result: Wee1 degr inh, DAX1 inh-2)
Cc1c(NC(=O)CSc2nnc(-c3ccncc3)n2C)c(=O)n(-c2ccccc2)n1C	none (no result: Wee1 degr inh)
O=C1C=C(Nc2ccc(Cl)cc2Cl)CC(c2ccco2)C1 (centres undefined)	Wee1 degr inh 9.7
CC(C)Oc1ccc(C(=O)Nc2ncn[nH]2)cc1	none (no result: Wee1 degr inh)
Cc1[nH]n(-c2ccccc2)c(=O)c1C=NCc1ccco1	none (no result: hgDAF12 agonist, hcDAF-12 act, ssDAF12 agonist, DAX1 inh-1, DAX1 inh-2)
c1ccc2c(c1)NC1(CCCCCC1)n1c-2nc2ccccc21	none
Cc1ccc(NCc2ccccc2F)cc1	hcDAF-12 act 6.2
O=C(Cn1cc2c(n1)CCCCC2)N1CCc2ccccc21	hcDAF-12 act 6.3
COc1ccc(CN2CC[C@H]3C=CC[C@@H](C(=O)NCCc4ccccc4)[C@H]3C2=O)cc1OC	none (no result: Wee1 degr inh)
CSc1nc(Cl)c(Cc2ccc(OCC(C)C)cc2)c(N2CCOCC2)n1	hcDAF-12 act 5.9
CCCNC(=O)C1(C)CCN(Cc2cccc(OC(=O)c3ccccc3)c2)C1 (centres undefined)	none (no result: Wee1 degr inh, DAX1 inh-2)
O=c1[nH]c(-c2ccc(O)cc2)nc2scc(-c3cccs3)c12	hgDAF12 agonist 13
COc1cc(NC(=O)COC(=O)/C=C/c2ccccc2Cl)cc(OC)c1	Wee1 degr inh 9.0
OCc1nc2ccccc2n1CCCc1ccccc1	none (no result: Wee1 degr inh)
COC(=O)[C@]12C[C@H](CC(=O)N3CCCC3)C(=O)N(Cc3ccc(Cl)cc3Cl)C1=C[C@H](C(C)(C)C)O[C@@H]2C	none (no result: Wee1 degr inh, DAX1 inh-2)
CCCC(=O)N1CCCC1(C)C(=O)N(C)Cc1cccc2ccccc12 (centres undefined)	none (no result: Wee1 degr inh, DAX1 inh-2)
CNc1cncc(-c2ccc(OC)c(OC)c2)n1	hgDAF12 agonist 10.9, ssDAF12 agonist 3.4 (no result: Wee1 degr inh, DAX1 inh-2)
O=C(NCCCN1CCOCC1)c1ccc(Cl)cc1[N+](=O)[O-]	DAX1 inh-2 4.6
COC(=O)c1ccc2c(c1)SC1=C(CCCC1=O)N2	none
COc1ccccc1NC(=S)NNC(=O)c1ccccc1Br	ssDAF12 agonist 1.3
Cn1c(CNC(=O)CNS(=O)(=O)c2ccccc2)cc(=O)n(C)c1=O	DAX1 inh-1 3.8 (no result: Wee1 degr inh)
COc1ccc(-c2cn3c(C)c(C(=O)Nc4cc(NC(C)=O)ccc4OC)sc3n2)cc1	none
COc1ccc(Cl)cc1NC(=O)Nc1ccc(Br)cn1	hcDAF-12 act 6.0
COc1ccc(S[C@]2(C(=O)N(C)C)CC(=O)N(C(=O)/C=C/c3ccccc3)[C@@H]2c2ccc(OC)cc2)cc1	none (no result: Wee1 degr inh, DAX1 inh-2)
Cc1ccc(-n2c(SCC(=O)Nc3ccccc3-c3ccccc3)nnc2-c2cccs2)cc1	none (no result: Wee1 degr inh, DAX1 inh-2)
CCCCOc1ccc(C2CCC(C(C)=O)C(C)C2)cc1 (centres undefined)	DAX1 inh-2 4.7
c1ccc(C2=NC(c3ccccc3)CC2)cc1 (centres undefined)	none (no result: Wee1 degr inh)
O=C(Nc1nc2cc3c(cc2s1)OCO3)c1ccc(N2C(=O)CCC2=O)cc1	ssDAF12 agonist 1.4
COc1ccc(-c2[nH]ncc2CN(C)CCCN2CCOCC2)cc1F	DAX1 inh-2 5.9
O=C(NCc1ccccn1)[C@@H]1CCCN1C(=O)[C@@H]1CCCN1C(=O)c1c(F)cccc1F	none (no result: Wee1 degr inh, DAX1 inh-2)
COc1ccc(C)c2sc(=NC(=O)c3cccc(N4C(=O)CCC4=O)c3)n(C)c12	none
O=C(O)Cn1c2c(c3ccccc31)CSc1ccc(Cl)cc1-2	hcDAF-12 act 7.5 (no result: Wee1 degr inh)
COc1cccc(-c2cc(C(=O)NCc3cccs3)no2)c1	hgDAF12 agonist 13
CCN1C[C@@H]2[C@@H]3C(=O)N(Cc4ccccc4)C(=O)[C@@H]3[C@](Cc3ccccc3)(C(=O)OC)N2C1=NC	none (no result: Wee1 degr inh)
Cc1ccc(S(=O)(=O)NN=C2CCc3ccccc32)cc1	ssDAF12 agonist 1.6 (no result: Wee1 degr inh)
Clc1ccc(CN2CCN(c3ncc(Cc4ccccc4)cn3)CC2)c(Cl)c1	none (no result: Wee1 degr inh, DAX1 inh-2)
O=[N+]([O-])c1ccc(-c2csc(Nc3ccccc3)[n+]2Cc2ccccc2)cc1	none
CN(CC(=O)Nc1ccccc1Br)C(=O)CN1CCN(Cc2cccc(Cl)c2)CC1	none (no result: Wee1 degr inh)
O=C(NNC(=O)c1cc(-c2ccncc2)nc2ccccc12)c1cccc(Cl)c1	ssDAF12 agonist 2.6 (no result: Wee1 degr inh)
Brc1cccc(Nc2nc(-c3cccnc3)cs2)c1	none (no result: Wee1 degr inh)
COc1ccc(S(=O)(=O)Nc2ccc3cn[nH]c3c2)cc1C	ssDAF12 agonist 0.9
Cc1ccc(-c2nc(N3CCN(C)CC3)c3ccccc3n2)cc1	hcDAF-12 act 6.3 (no result: Wee1 degr inh)
CC1CCCN(C(C(=O)Nc2ccc3c(c2)OCCO3)c2ccccc2)C1 (centres undefined)	none
Cn1nnc(-c2ccc(OCc3ccccc3F)cc2)n1	ssDAF12 agonist 1.0, DAX1 inh-1 3.8
CC(C)(C)C(=O)Nc1ccc(-c2csnn2)cc1	Wee1 degr inh 11
O=C(NCCCN1CCCC1=O)c1cccc(S(=O)(=O)N2CCCCC2)c1	DAX1 inh-1 4.4 (no result: Wee1 degr inh)
COC(=O)[C@]12CCCCC=C1N(Cc1ccc(OC)cc1)C(=O)[C@@H]2CC(=O)NCc1cccc(C(F)(F)F)c1	none (no result: Wee1 degr inh, DAX1 inh-2)
CCOc1ccc2nc(N3C(=O)/C(=C/c4ccccc4)NC3=S)sc2c1	DAX1 inh-2 5.1
COc1ccc(C(CNC(=O)c2ccc(NS(=O)(=O)c3ccc(F)c(C)c3)cc2)N2CCCC2)cc1 (centres undefined)	none (no result: Wee1 degr inh)
N#CCCN1CCN(C(=S)c2ccc(-c3ccc(Cl)cc3)o2)CC1	none (no result: hgDAF12 agonist, hcDAF-12 act, ssDAF12 agonist, DAX1 inh-1)

Compound activity as filed in PubChem.
